Results filed as inconclusive are left out. Where a call stands in place of a potency, no number is given. A number with no mark means an inactive call. Active and inactive are the calls of the source. Unless noted, calls come from the whole dose curve; as a rule, active = well fitted curve in the direction sought with a large enough effect in the repeat runs; inconclusive = weak or mixed curves; inactive = no such curve, though single readings can be large; an effect the other way counts as inactive or inconclusive.
Key:
[1] = qHTS assay to identify aromatase inhibitors - cell viability counter screen (AID 743084); details: MCF-7 aro ERE viability, CellTiter-Fluor, 24 h; series mostly up to 70.3 µM;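 note: cells stimulated with testosterone during compound exposure; nearly all actives have a fitted effect of over 55% in size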
[2] = qHTS assay to identify small molecule that activate the aryl hydrocarbon receptor (AhR) signaling pathway - cell viability counter screen (AID 743086); details: HepG2-AhR-luc viability, CellTiter-Fluor, 24 h; series mostly up to 70.3 µM; note: nearly all actives have a fitted effect of over 45% in size; note: potency is the fitted concentration of half-maximal effect
Outline: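 Cytotoxicity counter screen: CellTiter-Fluor signal (30 min, 37 C) in 4000 HepG2 cells/well carrying the DRE-luciferase reporter, following 24 h compound exposure at 37 C.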

[3] = biological target: Peroxisome proliferator-activated receptor gamma (Homo sapiens) (UniProt P37231); experiment: qHTS assay to identify small molecule agonists of the peroxisome proliferator-activated receptor gamma (PPARg) signaling pathway (AID 743094; active = well fitted activation curve with a large enough effect in the signal ratio in the repeat runs, not every such curve was filed as active; the % refers to the signal ratio); details: HEK293H PPARg-UAS-bla, beta-lactamase FRET ratio, 17 h; series mostly up to 57 µM
Chain of Peroxisome proliferator-activated receptor gamma (Homo sapiens) (P37231 whole entry, looked up): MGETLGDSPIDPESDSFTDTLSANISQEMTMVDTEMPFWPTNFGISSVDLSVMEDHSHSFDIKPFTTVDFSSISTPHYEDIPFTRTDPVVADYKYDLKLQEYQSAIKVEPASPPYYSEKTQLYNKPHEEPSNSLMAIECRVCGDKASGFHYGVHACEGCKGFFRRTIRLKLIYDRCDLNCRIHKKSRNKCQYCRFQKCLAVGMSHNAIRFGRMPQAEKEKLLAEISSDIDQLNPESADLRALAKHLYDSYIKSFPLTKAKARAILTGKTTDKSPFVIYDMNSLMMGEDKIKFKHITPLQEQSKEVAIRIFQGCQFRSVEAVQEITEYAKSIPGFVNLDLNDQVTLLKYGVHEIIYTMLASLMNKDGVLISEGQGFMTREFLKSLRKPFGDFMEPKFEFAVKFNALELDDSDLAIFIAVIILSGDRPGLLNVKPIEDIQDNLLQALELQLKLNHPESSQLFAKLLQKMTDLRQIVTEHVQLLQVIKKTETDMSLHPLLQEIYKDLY
Outline: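 Compounds dissolved in DMSO were added to PPARg UAS-bla HEK293H cells for 17 h at 37C, and reporter expression was quantified by fluorescence intensity after 1 h with LiveBLAzer B/G FRET substrate.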

[4] = qHTS assay to identify small molecule phospholipidosis (PLD) inducers (AID 1259344; active = well fitted curve in the direction sought with a large enough effect; an effect the other way counts as inactive or inconclusive); details: HepG2 phospholipidosis, LipidTOX Red imaging, 24 h; series mostly up to 38.3 µM
Outline: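 Phospholipidosis is scored by imaging LipidTOX-stained pits in HepG2 cells exposed to compound for 24 h at 37 C; pit counts and integrated intensities per well and per cell serve as outputs.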

[5] = biological target: Aryl hydrocarbon receptor (Homo sapiens) (UniProt P35869); experiment: qHTS assay to identify small molecule that activate the aryl hydrocarbon receptor (AhR) signaling pathway (AID 743085); details: HepG2 AhR-luc (HG2L7.5c1), luciferase, 24 h; series mostly up to 70.3 µM; note: nearly all actives have a fitted effect of over 15% in size; note: potency is the fitted concentration of half-maximal effect;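 for activation: HG2L7.5c1 human HepG2 liver cells with stably integrated DRE-driven firefly reporter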
Chain of Aryl hydrocarbon receptor (Homo sapiens) (P35869 whole entry, looked up): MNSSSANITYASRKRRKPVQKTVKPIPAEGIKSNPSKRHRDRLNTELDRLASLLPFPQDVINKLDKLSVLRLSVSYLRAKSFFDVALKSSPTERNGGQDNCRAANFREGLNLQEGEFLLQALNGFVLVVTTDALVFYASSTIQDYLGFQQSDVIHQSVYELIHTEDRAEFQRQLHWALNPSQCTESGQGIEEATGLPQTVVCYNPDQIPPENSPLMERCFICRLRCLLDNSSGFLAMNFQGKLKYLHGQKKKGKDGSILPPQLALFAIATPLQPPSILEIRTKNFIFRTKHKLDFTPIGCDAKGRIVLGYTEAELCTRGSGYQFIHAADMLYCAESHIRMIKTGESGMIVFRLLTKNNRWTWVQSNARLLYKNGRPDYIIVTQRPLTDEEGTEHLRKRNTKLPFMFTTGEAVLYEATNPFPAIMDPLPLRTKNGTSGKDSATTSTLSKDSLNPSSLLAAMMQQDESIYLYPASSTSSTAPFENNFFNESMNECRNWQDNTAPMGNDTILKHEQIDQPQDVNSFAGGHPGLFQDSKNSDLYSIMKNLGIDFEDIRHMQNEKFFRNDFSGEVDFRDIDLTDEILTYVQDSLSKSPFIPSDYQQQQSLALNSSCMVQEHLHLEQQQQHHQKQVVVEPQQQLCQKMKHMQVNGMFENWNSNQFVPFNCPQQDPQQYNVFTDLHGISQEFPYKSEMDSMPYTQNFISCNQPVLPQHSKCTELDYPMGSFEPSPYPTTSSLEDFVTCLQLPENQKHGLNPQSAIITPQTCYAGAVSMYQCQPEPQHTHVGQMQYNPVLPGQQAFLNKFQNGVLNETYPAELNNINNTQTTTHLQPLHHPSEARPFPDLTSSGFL
Outline: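 Steps: seed HepG2-AhR-luc cells; allow 5 h at 37C; pin-transfer test compound or vehicle; incubate 24 h at 37C; add viability dye (30 min, 37C) and read fluorescence; add luciferase substrate (30 min, RT) and read luminescence.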

[6] = biological target: Nuclear receptor subfamily 1 group I member 2 (Rattus norvegicus) (UniProt Q9R1A7); experiment: Rat pregnane X receptor (rPXR) activation by small molecules, qHTS assay (AID 1346983); details: rPXR luciferase reporter cells, One-Glo luminescence, 24 h; max activation: active compounds read high; note: nearly all actives have a fitted effect of over 20% in size
Chain of Nuclear receptor subfamily 1 group I member 2 (Rattus norvegicus) (Q9R1A7 whole entry, looked up): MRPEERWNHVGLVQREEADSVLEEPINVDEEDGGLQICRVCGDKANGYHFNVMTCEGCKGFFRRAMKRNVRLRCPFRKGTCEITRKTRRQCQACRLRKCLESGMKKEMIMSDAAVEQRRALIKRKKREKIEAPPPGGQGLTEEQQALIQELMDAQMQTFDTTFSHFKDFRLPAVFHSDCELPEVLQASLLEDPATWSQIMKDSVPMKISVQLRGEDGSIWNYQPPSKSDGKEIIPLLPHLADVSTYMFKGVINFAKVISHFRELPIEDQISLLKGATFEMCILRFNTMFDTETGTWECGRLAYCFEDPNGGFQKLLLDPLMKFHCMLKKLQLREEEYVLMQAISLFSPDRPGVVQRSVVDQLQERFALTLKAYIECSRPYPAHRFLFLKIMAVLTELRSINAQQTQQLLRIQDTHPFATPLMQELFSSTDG
Outline: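 Luminescent readout (One-Glo luciferase, 30 min room temperature) followed 24 hr compound treatment at 37 C of rPXR cells plated 2,000 per well and preincubated 5hr; qHTS format with compounds delivered in DMSO.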

[7] = biological target: Nuclear receptor subfamily 1 group I member 2 (Homo sapiens) (UniProt O75469); experiment: CYP3A4 induction through human pregnane X receptor (PXR) by small molecules, qHTS assay (AID 1346984); details: DPX-2 HepG2 PXR, CYP3A4-luciferin luminescence, 24 h; series mostly up to 46.1 µM; note: nearly all actives have a fitted effect of over 40% in size; note: potency is the fitted concentration of half-maximal effect
Outline: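 Readings come from a luciferase reporter: DPX-2 cells, which are HepG2 cotransfected with PXR and a CYP3A4-promoter construct, were exposed to test compounds for 24 h at 37C before One-Glo detection.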

[8] = biological target: Nuclear receptor subfamily 1 group I member 2 (Homo sapiens) (UniProt O75469); experiment: Human pregnane X receptor (PXR) activation by small molecules, qHTS assay (AID 1346985); details: DPX-2 HepG2 CYP3A4-luciferase, 24 h; series mostly up to 38.3 µM; note: nearly all actives have a fitted effect of over 40% in size; note: potency is the fitted concentration of half-maximal effect
Outline: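 DPX-2 cells (HepG2 co-transfected with a PXR response element and a CYP3A4-promoter luciferase construct) were seeded at 2,000 per well, rested 5 hr at 37C, then exposed to DMSO-dissolved compounds for 24 hr. Activation was read as luciferase luminescence.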

## CC(=O)O[C@H]1C[C@@H]2CC[C@@H]3[C@H](CC[C@@]4(C)[C@H]3C[C@H](N3CC[N+](C)(C)CC3)[C@@H]4OC(C)=O)[C@@]2(C)C[C@@H]1N1CC[N+](C)(C)CC1
[1]
  Potency: inactive
[2]
  Potency: inactive
[3]
  Potency: inactive
[4]
  Potency: inactive

## CCCCCCCCCCCCCCCC(=O)O[C@@H]1[C@@H](O)[C@@H](O)[C@@H]([C@H](NC(=O)[C@@H]2C[C@@H](CCC)CN2C)[C@H](C)Cl)O[C@@H]1SC
[1]
  Potency: inactive
[2]
  Potency: inactive
[3]
  Potency: inactive
[4]
  Potency: inactive

## CCN(CC)c1ccc(N=Nc2ccc(S(=O)(=O)N(C)C)cc2)c(S(=O)(=O)NCC[n+]2ccccc2)c1
[1]
  Potency: inactive
[2]
  Potency: inactive
[4]
  Potency: inactive

## Nc1ncnc(Nc2ccc(Cl)cc2)n1
[1]
  Potency: inactive
[5]
  Potency: 11.9 µM (active)
[3]
  Potency: inactive
[4]
  Potency: inactive

## NC[C@@H]1O[C@H](O[C@H]2[C@@H](O)[C@H](O[C@@H]3[C@@H](O)[C@H](N)C[C@H](N)[C@H]3O[C@H]3O[C@H](CO)[C@@H](O)[C@H](O)[C@H]3N)O[C@@H]2CO)[C@H](N)[C@@H](O)[C@@H]1O
[1]
  Potency: inactive
[5]
  Potency: inactive
[2]
  Potency: inactive
[3]
  Potency: inactive
[4]
  Potency: inactive

## COc1cc(C[C@@H]2NCCc3cc(O)c(O)cc32)cc(OC)c1OC
[1]
  Potency: inactive
[2]
  Potency: inactive
[3]
  Potency: inactive
[4]
  Potency: inactive

## O=P(O)(O)OC(Cn1cncn1)(Cn1cncn1)c1ccc(F)cc1F
[1]
  Potency: inactive
[2]
  Potency: inactive
[3]
  Potency: inactive
[4]
  Potency: inactive

## O=P(O)(O)OC(CO)CO
[1]
  Potency: inactive
[5]
  Potency: inactive
[3]
  Potency: inactive
[4]
  Potency: inactive

## c1ccc2c(CCC3CCNCC3)c[nH]c2c1
[1]
  Potency: inactive
[5]
  Potency: 11.9 µM (active)
[3]
  Potency: inactive
[4]
  Potency: inactive

## CS(=O)(=O)Nc1cc2occ(NC=O)c(=O)c2cc1Oc1ccccc1
[1]
  Potency: inactive
[5]
  Potency: inactive
[3]
  Potency: inactive
[4]
  Potency: inactive

## O=C(O)[C@@H](O)[C@H](O)[C@H](O)[C@@H](O)C(=O)O (tested in a mixture with another compound)
[1]
  Potency: inactive
[5]
  Potency: inactive
[3]
  Potency: inactive
[4]
  Potency: inactive

## CN(C)CCC=C1c2ccccc2C(C)(C)c2ccccc21
[1]
  Potency: inactive
[5]
  Potency: inactive
[6]
  max activation: 6.91%
[7]
  Potency: 22.4 µM (active)
[8]
  Potency: 25.1 µM (active)

## Cc1c(N)nc(C(CC(N)=O)NCC(N)C(N)=O)nc1C(=O)NC(C(=O)NC(C)C(O)C(C)C(=O)NC(C(=O)NCCc1nc(-c2nc(C(=O)NCCCN[C@@H](C)c3ccccc3)cs2)cs1)C(C)O)C(O[C@@H]1O[C@@H](CO)[C@@H](O)[C@H](O)[C@@H]1O[C@H]1O[C@H](CO)[C@@H](O)[C@H](OC(N)=O)[C@@H]1O)c1cnc[nH]1 (stereo not given in full)
[2]
  Potency: inactive
[4]
  PLD induction: 1.81% [at 7.66 µM]

## CCC(=O)c1ccc2c(c1)N(CCCN1CCN(CCO)CC1)c1ccccc1S2
[1]
  Potency: inactive
[6]
  max activation: -17.5%
[7]
  Potency: 14.1 µM (active)
[8]
  Potency: 25.1 µM (active)

## CCCCCCCCCCCCCCCCCCCCCC(=O)Nc1ccn([C@@H]2O[C@H](CO)[C@@H](O)[C@@H]2O)c(=O)n1
[1]
  Potency: inactive
[5]
  Potency: inactive
[3]
  Potency: inactive
[6]
  max activation: -4.2%
[7]
  Potency: inactive
[8]
  Potency: inactive

## CC(C)N1CCN(c2ccc(OC[C@H]3CO[C@](Cn4cncn4)(c4ccc(Cl)cc4Cl)O3)cc2)CC1
[1]
  Potency: inactive
[3]
  Potency: inactive
[6]
  max activation: -0.695%
[7]
  Potency: inactive
[8]
  Potency: 5.62 µM (active)

## C=C1C(=C/C=C2\CCC[C@]3(C)[C@@H]([C@H](C)/C=C/[C@H](C)C(C)C)CC[C@@H]23)C[C@@H](O)C[C@@H]1O
[2]
  Potency: inactive
[4]
  Potency: inactive

## CN1CC(O)c2cc(N=NC(N)=O)c(O)cc21 (stereo not given)
[5]
  Potency: inactive
[3]
  Potency: inactive
[4]
  Potency: inactive

## OCCN1CCN(CC/C=C2/c3ccccc3Sc3ccc(Cl)cc32)CC1
[1]
  Potency: inactive
[5]
  Potency: inactive
[2]
  Potency: inactive
[3]
  Potency: inactive
[6]
  max activation: -1.76%
[7]
  Potency: inactive
[8]
  Potency: inactive

## C[C@H]1C[C@@H]2[C@H]([C@@H](O)C[C@@]3(C)[C@H]2CC[C@]3(O)C(=O)COC(=O)CCC(=O)O)[C@@]2(C)C=CC(=O)C=C12
[1]
  Potency: inactive
[3]
  Potency: inactive
[4]
  PLD induction: 0.704% [at 7.66 µM]

## COc1cc2[nH]c(C)c(CCN3CCN(c4ccccc4)CC3)c2cc1OC
[5]
  Potency: inactive
[3]
  Potency: inactive
[4]
  Potency: inactive

## COC(=O)C1=C(C)NC(C)=C(C(=O)O[C@H]2CCN(Cc3ccccc3)C2)[C@H]1c1cccc([N+](=O)[O-])c1
[5]
  Potency: inactive
[2]
  Potency: 29.8 µM (active)
[4]
  Potency: inactive

## C=C1/C(=C\C=C2/CCC[C@]3(C)[C@@H]([C@H](C)OCCC(C)(C)O)CC[C@@H]23)C[C@@H](O)C[C@@H]1O
[1]
  Potency: inactive
[3]
  Potency: inactive
[4]
  Potency: inactive

## CC(CN(C)C)CN1c2ccccc2S(=O)(=O)c2ccccc21 (stereo not given)
[5]
  Potency: inactive
[3]
  Potency: inactive
[4]
  Potency: inactive

## Cc1ccc(/C(=C\CN2CCCC2)c2cccc(/C=C/C(=O)O)n2)cc1
[2]
  Potency: inactive
[4]
  Potency: inactive

Source: PubChem BioAssay (Tox21)
